# Only some compounds are listed: those with a hit (about 6% of all), similar ones and a draw of the others.
# D1 potentiator: Potentiators of Human D1 Dopamine Receptor: qHTS; HEK293 TREx D1 cells, calcium flux, dopamine EC20 potentiation; potentiation, % at 10 µM; D(1A) dopamine receptor (Homo sapiens), P21728; AID 504651, 2011; 0.036% of 360,000 active; in the data active = potentiation above about 30%; note: 0% is about no effect
# Target sequence (P21728 whole entry, looked up): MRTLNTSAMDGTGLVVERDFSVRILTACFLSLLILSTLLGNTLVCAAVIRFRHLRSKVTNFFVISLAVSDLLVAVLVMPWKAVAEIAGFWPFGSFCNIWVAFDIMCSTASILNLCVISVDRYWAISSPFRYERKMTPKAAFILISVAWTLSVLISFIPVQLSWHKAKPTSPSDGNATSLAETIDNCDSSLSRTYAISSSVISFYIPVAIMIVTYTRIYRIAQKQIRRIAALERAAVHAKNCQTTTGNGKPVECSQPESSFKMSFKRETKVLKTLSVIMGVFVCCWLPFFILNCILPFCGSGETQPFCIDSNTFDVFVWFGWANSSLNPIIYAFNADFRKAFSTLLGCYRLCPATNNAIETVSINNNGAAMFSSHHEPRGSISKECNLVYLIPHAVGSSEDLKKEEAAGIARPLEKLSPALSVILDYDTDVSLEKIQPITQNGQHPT
# D1 antagonist: Antagonist of Human D 1 Dopamine Receptor: qHTS | activity change, negative = inhibition, % at 10 µM | HEK293 TREx D1 cells, calcium flux, dopamine EC80; hits give low values | 3.2% of 360,000 active | D(1A) dopamine receptor (Homo sapiens), P21728; in the data active = activity change below about -30%; note: % is set by controls: 0 for no effect and ±100 for the full control effect
#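 Using tetracycline-induced force-coupled D1 Hek293 cells and a calcium dye, signals were followed for 180 s after compound, then for 180 s after EC80 dopamine, to detect inhibitors.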
# D3 ag: qHTS of D3 Dopamine Receptor Agonist: qHTS. AID 652048, 2013. D3R DiscoveRx beta-arrestin cells, luminescence, 90 min. max activation, %. 0.58% of 410,000 active; in the data active = max activation above about 30%; note: 0% is about no effect
#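 Agonist-mode cell screen: cells plated at 1500/well and incubated overnight at 37 °C, then exposed to library compounds for 90 min at 37 °C. Detection reagent was added for 30–60 min at room temperature, and luminescence was read.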
# D1 agonist: Allosteric Agonists of the Human D1 Dopamine Receptor: qHTS | activation, % at 2 µM | HEK293 T-REx D1 cells, calcium flux, agonist mode | 1% of 360,000 active | D(1A) dopamine receptor (Homo sapiens), P21728; in the data active = activation above about 30%; note: 0% is about no effect
#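 Agonism was scored from calcium flux recorded over 180 s (1 read/s) after pintool compound addition, following a 10-cycle baseline. Cells were inducible force-coupled HEK293 TREx D1, plated overnight at 30 C and loaded with no-wash calcium dye.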
# DRD3 antagonist: qHTS of D3 Dopamine Receptor Antagonist: qHTS; D(3) dopamine receptor (Homo sapiens), P35462; D3R cells, DiscoveRx beta-arrestin luminescence, antagonist mode; hits give low values; max response, negative = inhibition, %; 2.5% of 360,000 active; AID 652054, 2013; in the data active = max response below about -50%; inconclusive = no clear call, values can overlap the other calls; note: % is set by controls: 0 for no effect and ±100 for the full control effect
#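 Cells expressing the human receptor were seeded at 1500 cells/well, incubated overnight at 37 degrees C in 5% CO2, then exposed to library compounds with dopamine controls for 90 minutes at 37 degrees C before luminescent detection.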
# Starred values were filed as active, the others as inactive; ? = inconclusive; nt = no result given; ! = not active in a repeat.
SMILES,D1 potentiator,D1 antagonist,D3 ag,D1 agonist,DRD3 antagonist
O=C(CSc1ccccc1C(=O)O)NC1CCCCCCC1,-2.9,-9.1,0.5,1.3,18.8
CN(c1nccc(=O)[nH]1)C1CCN(c2nc3ccccc3n2Cc2ccc(F)cc2)CC1,nt,nt,5.4,nt,nt
CC(C)NC(=O)C1CCN(C(=O)N2CCOc3ccc(Cl)cc32)CC1,3.4,-7.0,0.7,0.6,nt
CC(C)=CCN1CCN(C/C(Cl)=C/c2ccccc2)CC1CCO (stereo unspecified),-6.2,0.5,-19.5,12.1,-62.8*
CCOC(=O)c1sc(NC(=O)CCN2C(=O)c3cccc([N+](=O)[O-])c3C2=O)c(C(=O)OCC)c1C,1.8,-32.7*,16.3,1.5,-14.0
O=C(NC1CCN(Cc2cccc([N+](=O)[O-])c2)CC1)c1ccccc1,-20.1,-57.2*,-16.7,6.0,-11.3
Cc1cc(C)cc(NC(=O)Cn2c(=O)n(Cc3ccc4c(c3)OCO4)c(=O)c3oc4ccccc4c32)c1,-3.5,0.9,-40.4,1.1,nt
O=S(=O)(c1cnc[nH]1)N1CCCCCC1,-2.9,-45.2*,-3.2,0.2,6.2
CC(C)C(O)(C#CCN1CCCCCC1)c1ccccc1 (stereo unspecified),-5.7,8.1,-10.3,-0.2,-60.0*
CCOC(=O)c1cccc(NS(=O)(=O)c2ccc3[nH]c4c(c3c2)CCCC4)c1,-1.5,8.9,0.7,1.8,nt
CCN(CC)CCCNC(=O)c1ccc2c(c1)sc1nc(-c3ccc(C)cc3)cn12,-2.6,-7.7,-14.0,-0.6,nt
CCc1c(C2CC2)ncn1Cc1cccc(-c2ccccc2)c1,nt,nt,-13.9,nt,-95.4*
COc1ccc(OC)c(NC(=O)Cn2cc(C(=O)c3ccco3)c3ccccc32)c1,1.9,10.7,-4.5,0.2,6.6
CCCCCCCC/C=C\CCCCCCCC(=O)OC[C@@H](O)[C@H]1OC[C@H](O)[C@H]1O,nt,nt,9.2,nt,nt
O=C(NC(=S)NCc1ccco1)c1ccc(Br)cc1,10.4,14.5,-4.9,0.8,-9.6
O=C(NCCN1CCN(c2ccccc2F)CC1)C1COc2ccccc2C1 (stereo unspecified),-4.6,-57.1*,-12.6,-1.6,nt
CN(C)CC/C=C1\c2ccc(F)cc2Sc2cc(F)c(Cl)cc21,nt,nt,-18.2,nt,-100.6*
CCc1nc(SCC(=O)N2CCc3ccccc32)c2oc3ccccc3c2n1,nt,nt,-3.6,nt,8.8
CSc1ccc(CNC(=O)CCn2ccc3cc(S(=O)(=O)N4CCC(C)CC4)ccc32)cc1,-1.8,8.5,1.8,1.4,nt
Cc1ccc2c(c1)c1c(c(=O)n(-c3cccc(Cl)c3)c(=O)n1CC(=O)Nc1c(C)cccc1C)n2C,1.6,5.7,2.3,-0.6,nt
CN(C)CCNC(=O)c1cccc(-c2cnc3c(NC=O)cc(/C=C/c4ccccc4)cn23)c1,nt,nt,-9.3,nt,16.9
Cc1noc(C)c1COc1ccc(C(=O)O)cc1,-0.5,26.3,33.1*,1.3,-15.5
CC(=O)c1ccc(OCC(=O)N2CCCCC2)cc1,nt,nt,-5.5,nt,nt
CCN(CC)C(=O)C1CCCN(c2ncnc3c2nc2n3CCCCC2)C1 (stereo unspecified),2.6,-2.3,-2.6,0.5,nt
COc1cccc(/C=C/C(=O)c2c(O)cc(C)oc2=O)c1O,-5.5,0.5,0.6,2.7,-74.2*
SMILES,D1 potentiator,D1 antagonist,D3 ag,D1 agonist,DRD3 antagonist
O=C(C1=C[C@@H](c2ccccc2)C[C@@H](OCCCCO)O1)N1CCOCC1,-2.5,-37.4*,3.3,-4.8,29.0
O=C1C(C=NCCCN2CCOCC2)=C(O)c2ccccc21,-8.1,-36.9*,2.9,1.6,-3.6
COc1ccccc1C(=O)Nc1c(C(=O)N(CCN(C)C)Cc2ccco2)oc2ccccc12,-13.9,-38.1*!,-1.8,46.3*!,5.2
CN1CCN(CC#CCC(O)(c2ccccc2)c2ccccc2)CC1,1.9,-1.7,-29.8,3.3,-22.5
Cc1ccc(-c2nc3ccsc3c(=O)o2)cc1,-0.3,-87.1*,-2.7,-0.8,?
N=c1n(Cc2ccc(Cl)cc2)c2ccccc2n1CC(O)COc1ccccc1 (stereo unspecified),-2.6,-6.3,11.9,68.1*,11.4
Cc1ccc(Nc2c([N+](=O)[O-])c(=O)oc3ccccc23)cc1,-3.6,-17.4,-6.2,5.5,-8.3
O=C(C1CCCN(Cc2ccccc2F)C1)N1CCc2ccccc2C1 (stereo unspecified),0.6,-22.7,-27.0,-1.0,-51.7*
Cc1ccc(C)c(NC2=NC3(CCCCC3)N=C(N)N2)c1,-11.8,-4.7,-21.4,-3.5,-27.7
COc1cc2cc(CNc3ccccc3)c(=O)n(CC(=O)Nc3ccccc3)c2cc1OC,1.9,6.6,1.6,37.1*,nt
O=c1oc2ccccc2c(Nc2ccc3ccccc3c2)c1[N+](=O)[O-],2.8,1.7,0.7,-1.7,-85.7*
O=C(O)CCCN1C(=O)/C(=C\c2ccc(-c3nc4ccccc4s3)o2)SC1=S,5.9,80.1,-10.5,34.7*,?
CCOC(=O)C1=C(C)n2c(s/c(=C/c3cccc([N+](=O)[O-])c3)c2=O)=NC1c1ccc(O)c(OC)c1 (stereo unspecified),1.8,-90.4*,-55.7,9.5,-27.3
O=C(O)CCN1C(=O)/C(=C/c2ccc(-c3nc4ccccc4s3)o2)SC1=S,4.9,98.1,-2.8,28.5,-28.8
O=C(CNc1cc(S(=O)(=O)N2CCCC2)ccc1OCC(F)(F)F)Nc1ccc(SC(F)F)cc1,-8.4,-51.4*,0.6,11.4,-1.5
CCOc1ccc(S(=O)(=O)N(CC(=O)N2CCc3ccccc32)Cc2ccco2)cc1,-6.5,-4.9,-1.1,3.9,-66.2*
CC1(C)CC(=O)C=C(c2ccc(-c3cnn(Cc4ccccc4)c3)cc2)C1=O,nt,nt,-3.9,nt,-0.5
S=c1sc2ccccc2n1CCc1ccncc1,-7.7,-39.2*,-0.7,6.0,-25.8
COC(=O)C1=C(C)NC(COC(N)=O)=C(C(=O)OC(C)C)C1c1cccc(Cl)c1Cl (stereo unspecified),nt,nt,1.8,nt,nt
O=[S+]([O-])(c1c(F)cccc1F)N1CCN([S+](=O)([O-])c2cccc3nonc23)CC1,-0.6,2.9,nt,1.5,nt
O=C(Nc1ccc(F)cc1F)c1ccc(-n2cnc3cccnc32)cc1,-1.6,-16.7,-2.7,0.9,nt
CCCCNc1nc2ccccc2n1CC(=O)N1CCc2ccccc2C1,-1.9,-3.4,-44.6,4.9,-76.0*

# Screens from PubChem BioAssay.
